Assay results taken from PubChem BioAssay (NCATS).
Records with an inconclusive call do not appear. The source made the active and inactive calls. The call rests on the fitted dose curve; in most records, active means well fitted cell-killing curve with a large enough effect; inconclusive means small, poorly fitted or top-dose-only effect, or effect the other way; inactive means no such curve, though single readings can be large or run the other way.

Assay: Quantitative High-Throughput drug screen in 47 multiple myeloma cell lines against the NCATS MIPE library collection: OPM2_DSMZ cell viability assay (AID 1919872); further: nearly all actives have a fitted effect of over 30% in size
Conditions: OPM2 myeloma viability, CellTiter-Glo ATP luminescence, 48 h; series mostly up to 45.8 µM
Description: PI: Beverly A. Mock Ph.D.
Laboratory of Cancer Biology and Genetics,
Center for Cancer Research, National Cancer Institute,
National Institute of Health, Bethesda, Maryland
Drug resistance and disease progression are common in multiple myeloma (MM) patients, underscoring the need for new therapeutic combinations. […] We hypothesized that effective combinations would reduce MYC expression and enhance p16 activity. […] These preclinical data identify potentially useful drug combinations for evaluation in drug-resistant MM and reveal potential mechanisms of combined drug sensitivity.
Described herein is the primary MIPE qHTS used to cherrypick compounds. Validated compounds were then further tested for potential synergistic activiy.
[1] Peat TJ, Gaikwad SM, Dubois W, Gyabaah-Kessie N, Zhang S, Gorjifard S, Phyo Z, Andres M, Hughitt VK, Simpson RM, Miller MA, Girvin AT, Taylor A, Williams D, D'Antonio N, Zhang Y, Rajagopalan A, Flietner E, Wilson K, Zhang X, Shinn P, Klumpp-Thomas C, McKnight C, Itkin Z, Chen L, Kazandijian D, Zhang J, Michalowski AM, Simmons JK, Keats J, Thomas CJ, Mock BA. Drug combinations identified by high-throughput screening promote cell cycle transition and upregulate Smad pathways in myeloma. Cancer Lett. 2023 Aug 1;568:216284. doi: 10.1016/j.canlet.2023.216284. Epub 2023 Jun 24. PMID: 37356470; PMCID: PMC10408729.
SEQUENCE No. (e.g., 1, 2, 3, etc.); […] (e.g., Cells, Incubation, Reagent, etc.); VALUE and DESCRIPTION.
1; Cells; 5 uL; white, solid bottom 1536-well Greiner assay plate.
2; Compounds; 23 nL; Kalypsis pin tool (Wako USA) equipped with a 1536-well pin head to transfer to the assay plates.
3; Incubation; 48 hours; 37C incubation.
4; Reagent;5uL; CellTiter Glo (Promega).
5; Detector; 425V; Luminescence; Viewlux PerkinElmer.
NOTES (numbers refer to Sequence numbers above)
1. The cell-based screening methods employed in this study were like those previously published. Briefly, the corresponding myeloma cell lines were screened in 1,536-well plates with 500 cells, 5-uL per well for inhibition of cell viability (assessed by measuring ATP levels with CellTiterGlo).
2. NCATS MIPE 4.0 library of approved and investigational drugs were added using the Kalypsis pin tool. Wells treated with DMSO only for 100% viability and media only wells for 0% viability were used as controls.
3. The assay plates were covered and incubated for 48 hours in a 37C, 5% CO2 incubator with controlled humidity.
4. After 48 hours, CellTilter-GloTM luminescent substrate mix (Promega) reagent was added to the assay plate and plates we incubated for 5 min at room temperature.
5. Signal was measured as median relative luminescence units on a ViewLux (PerkinElmer) multiplate reader.
[1] Heske CM, Davis MI, Baumgart JT, Wilson K, Gormally MV, Chen L, Zhang X, Ceribelli M, Duveau DY, Guha R, Ferrer M, Arnaldez FI, Ji J, Tran HL, Zhang Y, Mendoza A, Helman LJ, Thomas CJ. Matrix Screen Identifies Synergistic Combination of PARP Inhibitors and Nicotinamide Phosphoribosyltransferase (NAMPT) Inhibitors in Ewing Sarcoma. Clin Cancer Res. 2017 Dec 1;23(23):7301-7311. doi: 10.1158/1078-0432.CCR-17-1121. Epub 2017 Sep 12. PMID: 28899971; PMCID: PMC6636827.
Potency means the concentration at half of the fitted maximal effect.

Row | SMILES | Potency
1 | CN(C1CCc2c(c3ccccc3n2CC(=O)O)C1)S(=O)(=O)c1ccc(F)cc1 (stereo not given) | inactive
2 | O=c1c2ccccc2nc2n1CCc1c-2[nH]c2ccccc12 | inactive
3 | NC1(Cc2ccc(Cl)cc2)CCN(c2ncnc3[nH]ccc23)CC1 | 18.7 µM (active)
4 | C1Cc2[nH]nc(-c3nn[nH]n3)c2C1 | inactive
5 | COc1c(N2C[C@@H]3CCCN[C@H]3C2)c(F)cc2c(=O)c(C(=O)O)cn(C3CC3)c12 | 6.62 µM (active)
6 | CC(=O)OCC(=O)[C@@]1(O)[C@H](C)C[C@H]2[C@@H]3C=C(C)C4=Cc5c(cnn5-c5ccccc5)C[C@]4(C)[C@@H]3[C@@H](O)C[C@@]21C | 20.9 µM (active)
7 | CC(C)[C@H](C(=O)Nc1ccc(C(=O)NO)cc1)c1ccccc1 | 0.833 µM (active)
8 | Cc1cn(-c2cc(NC(=O)c3ccc(C)c(Nc4nccc(-c5cccnc5)n4)c3)cc(C(F)(F)F)c2)cn1 | 14.8 µM (active)
9 | CC=C1NC(=O)[C@H]2CSSCCC=C[C@H](CC(=O)N[C@H](C(C)C)C(=O)N2)OC(=O)[C@H](C(C)C)NC1=O | 0.0296 µM (active)
10 | O=C(O)c1ccc2cc(-c3ccc(O)c(C45CC6CC(CC(C6)C4)C5)c3)ccc2c1 | 23.5 µM (active)
11 | COC(=O)C1=C(C)NC(C)=C(C(=O)OCCN2CCN(C(c3ccccc3)c3ccccc3)CC2)C1c1cccc([N+](=O)[O-])c1 (stereo not given) | inactive
12 | COc1cc(C(=O)N2CCC(N3CCN(C)CC3)CC2)ccc1Nc1ncc2c(n1)N(C)c1ccccc1C(=O)N2C | 10.5 µM (active)
13 | Cc1ccc(C(=O)Nc2ccc(CN3CCN(C)CC3)c(C(F)(F)F)c2)cc1C#Cc1cnc2cccnn12 | 5.26 µM (active)
14 | Cc1cc(Nc2cc(CN3CCOCC3)c3nc(C)c(Cc4ccc(Cl)cc4F)n3n2)n[nH]1 | inactive
15 | CC(C)(C)c1cnc(CSc2cnc(NC(=O)C3CCNCC3)s2)o1 | 0.235 µM (active)
16 | COc1cc2nccc(Oc3ccc(NC(=O)C4(C(=O)Nc5ccc(F)cc5)CC4)cc3)c2cc1OC | 23.5 µM (active)
17 | C[C@@H]1COC(Nc2ccc3ncnc(Nc4ccc(OCc5nccs5)c(Cl)c4)c3c2)=N1 | 26.4 µM (active)
18 | CC(C)(C)c1cc(NC(=O)Nc2ccc(-c3cn4c(n3)sc3cc(OCCN5CCOCC5)ccc34)cc2)no1 | 5.26 µM (active)
19 | NC(=O)c1cccc2cn(-c3ccc([C@@H]4CCCNC4)cc3)nc12 | inactive
20 | Cc1cc(Nc2nc(N[C@@H](C)c3ccc(F)cc3)c(C#N)cc2F)n[nH]1 | 4.69 µM (active)

Row | SMILES | Potency
21 | Cc1cc(Nc2ncnc3ccc(-c4ccc(CNCCS(C)(=O)=O)o4)cc23)ccc1Oc1ccn2ncnc2c1 | 20.9 µM (active)
22 | N#CCNC(=O)c1ccc(-c2ccnc(Nc3ccc(N4CCOCC4)cc3)n2)cc1 | 20.9 µM (active)
23 | CNC(=O)c1ccc(-c2cnc3ncc(Cc4ccc5ncccc5c4)n3n2)cc1F | inactive
24 | CC[C@H]1CN2CCc3cc(OC)c(OC)cc3[C@H]2C[C@@H]1C[C@@H]1NCCc2cc(OC)c(OC)cc21 | 0.418 µM (active)
25 | NC(=O)Nc1cc(-c2cccc(F)c2)sc1C(=O)N[C@H]1CCCNC1 | 2.64 µM (active)
26 | O=C(NCCCNc1nc(Nc2cccc(NC(=O)N3CCCC3)c2)ncc1I)c1cccs1 | 16.6 µM (active)
27 | Cn1cncc1[C@@](N)(c1ccc(Cl)cc1)c1ccc2c(c1)c(-c1cccc(Cl)c1)cc(=O)n2C | 11.8 µM (active)
28 | CCN(CC)CCCCNc1ncc2cc(-c3cc(OC)cc(OC)c3)c(NC(=O)NC(C)(C)C)nc2n1 | 20.9 µM (active)
29 | O=C(C=Cc1cccc(S(=O)(=O)Nc2ccccc2)c1)NO | 3.82 µM (active)
30 | Nc1nc(Nc2ccc(S(N)(=O)=O)cc2)nn1C(=O)c1c(F)cccc1F | 14.8 µM (active)
31 | O=C(O)Cn1nnc(-c2cc(N3CCC(Oc4cc(F)ccc4Br)CC3)no2)n1 | inactive
32 | COC(=O)[C@]12CCC(C)(C)C[C@@H]1[C@@H]1C(=O)C=C3[C@@]4(C)C=C(C#N)C(=O)C(C)(C)[C@@H]4CC[C@@]3(C)[C@]1(C)CC2 | 0.833 µM (active)
33 | CCCNC(=O)Nc1ccc(Oc2ncnc3cc(OC)c(OC)cc23)cc1Cl | inactive
34 | Clc1ccc2ncc(-c3cccc(NC4CNC4)n3)n2c1 | 23.5 µM (active)
35 | CN1CC[C@@H](c2c(O)cc(O)c3c(=O)cc(-c4ccccc4Cl)oc23)[C@@H](O)C1 | 0.118 µM (active)
36 | CC1(C)O[C@@H]2C[C@@H]3[C@H]4C[C@@H](F)C5=CC(=O)C=C[C@]5(C)[C@@]4(F)[C@@H](O)C[C@]3(C)[C@]2(C(=O)CO)O1 | inactive
37 | C[C@H]1C[C@@H]2[C@@H]([C@@H](O)C[C@@]3(C)[C@H]2CC[C@]3(O)C(=O)CO)[C@@]2(C)C=CC(=O)C=C12 | inactive
38 | CC(C)C[C@H](NC(=O)CNC(=O)c1cc(Cl)ccc1Cl)B(O)O | 0.132 µM (active)
39 | Cn1c(CNc2ccc(C(=N)N)cc2)nc2cc(C(=O)N(CCC(=O)O)c3ccccn3)ccc21 | inactive
40 | CNC(=O)c1ccc(N2C(=S)N(c3cnc(C#N)c(C(F)(F)F)c3)C(=O)C23CCC3)cc1F | inactive
